Experiments:
Assay in all cases: PBM binding z-score (relative to random genomic background probes); higher = stronger binding; sequences stand for … in GC…GCGATTGACAGCGTAGAATGAAGG
[1] = system: FXR:RXRa (NR concentration 270 nM, RXRa partner concentration 90 nM)
How it was run: (§1)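 For binding z-scores, the reference was random background probes on custom Agilent 4×180K protein-binding microarrays. These arrays were incubated 1 h with ligand-free nuclear receptor dimers in PBS pH 7.4, 2% milk, 0.02% Triton X-100, 1 mM DTT, 0.2 mg/mL BSA and 0.4 mg/ml salmon testes DNA. Fluorescence was scanned after antibody detection of each partner (one per run) and regression-normalized.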

[2] = system: LXRa:RXRa (NR concentration 270 nM, RXRa partner concentration 90 nM)
How it was run: as §1

[3] = system: LXRa homodimer (NR concentration 270 nM)
How it was run: as §1

[4] = system: LXRb:RXRa (NR concentration 270 nM, RXRa partner concentration 90 nM)
How it was run: as §1

[5] = system: LXRb homodimer (NR concentration 270 nM)
How it was run: as §1

[6] = system: PPARa:RXRa (NR concentration 270 nM, RXRa partner concentration 90 nM)
How it was run: as §1

[7] = system: PPARg:RXRa (NR concentration 180 nM, RXRa partner concentration 90 nM)
How it was run: as §1

[8] = system: PPARg:RXRa 270nM:90nM, anti-RXR (NR concentration 270 nM, RXRa partner concentration 90 nM)
How it was run: as §1

[9] = system: PPARg:RXRa 30nM:10nM, anti-RXR (NR concentration 30 nM, RXRa partner concentration 10 nM)
How it was run: as §1

[10] = system: PPARg:RXRa 90nM:30nM, anti-RXR (NR concentration 90 nM, RXRa partner concentration 30 nM)
How it was run: as §1

Sequence	PBM binding z-score [1]	PBM binding z-score [2]	PBM binding z-score [3]	PBM binding z-score [4]	PBM binding z-score [5]	PBM binding z-score [6]	PBM binding z-score [7]	PBM binding z-score [8]	PBM binding z-score [9]	PBM binding z-score [10]
GCATATAGGTAATACAAGGTGAAAGTTCGATTGT	1.05	2.54	0.814	1.37	-0.201	2.67	3.47	4.13	2.29	3.58
CCTACTGGGCCATTCATAGGTCATTGATCATATG	0.867	2.17	3.55	2	-0.0981	2.64	1.49	1.93	0.277	1.06
GCCAGTTGGTCAGTAAAAGGTCACACACCGGTCG	3.07	4.03	4.4	3.89	-0.0245	4.36	2.75	4.34	1.84	3.62
CCTAGTTGGTCAAGGTCACCCACGCTATAGGTAC	4.05	3.51	2.14	3.51	0.583	4.14	2.93	3.43	1.1	2.35
ACTATTAGTTGAGAAGAGGGCAACCGATAGGTTG	0.199	0.323	0.0723	-0.0222	0.248	0.44	0.56	0.246	0.12	0.365
TCTTGTAGATCAAGCAGGTTAATAAAGCCTGAGT	0.189	0.118	-0.263	0.262	-0.449	0.639	-0.267	0.922	2.43	1.6
TCTAGCAGGCCAGAGGGTCATTCAAGAGGTACGG	1.45	1.27	-0.353	1.51	-1.01	2.71	1.54	3.08	2.26	2.98
TTACCAAGGTGAGCTGAGGTCGTTGAACCAACTC	1.78	1.48	-0.292	0.787	-0.885	1.88	0.111	0.783	-0.445	0.391
TTACCAAGATGAGCTGAGGTCGTTGATCCAACTC	0.71	0.408	0.0791	0.458	-0.782	0.853	0.0458	0.511	0.543	0.66
AGAACGAGGGCACGCTGAGTTCATAGCAGAGTAG	2.2	3.15	1.02	1.45	-0.593	3.12	2.52	2.43	0.373	1.47
GTACCAAGGTGAATAGGTCGTGGATGAGTAGGCG	1.25	1.07	-0.132	0.395	-0.586	2.47	1.85	2.35	0.297	1.3
ATATGTAGGTTATAGGGTCATTCAGTTTGCGCAT	4.47	4.26	2.22	3.98	1.38	5.36	7.99	7.04	5.54	7.25
ACTATTAGTTGACTTAGGGAAACCGATACGACGC	0.197	0.155	0.512	0.0262	0.742	-0.255	0.843	0.171	0.193	0.259
CGAACAAGGGCATGAGTTGATAGCAAATGCCGAT	-0.0162	0.00346	-0.221	-0.134	-0.495	0.425	0.963	0.765	0.259	0.196
CCGACTGGGGCAAGGTTACCCTAACGCACAGCCA	0.301	0.334	-0.217	0.52	-1.15	1.88	2.75	3.18	0.752	2.75
GCGACTGGGGCATCAGCAGGTTAGCATAACTTAA	-0.723	-0.775	-0.738	0.063	-1.51	0.705	0.575	0.572	-0.512	0.0276
ATCGACAGGTCGAGGTGAGTATAGAGAAAGGGAA	0.437	0.548	-0.71	0.0707	-0.444	1.51	0.748	0.211	0.16	0.281
GCTGTTAGGTCAGGTTGGTCAGCTAACGGGTACG	1.95	1.14	-0.132	1.04	0.0917	1.79	0.166	1	-0.41	0.138
AGTCAAAGTTCATCTAGCTAACGTAAGATATGCT	6.22	5.88	4.89	3.8	1.73	4.45	6.14	6.05	3.68	5.44
